Experimental data reported in PubChem BioAssay.
Results with a measured potency or affinity are listed apart. A number with no mark means an inactive call.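 The calls were made as follows: active = a fitted half-maximal concentration no higher than twice the top valid tested dose, with signal falling as cells die; inconclusive = flat curve between -70% and -30%, or poor fit; inactive = the rest, including signal rising instead of falling.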

Assay: viability loss in HeLa cells – cell-based, ATP luminescence, cherry-pick samples, cytotoxicity control, dose response (AID 687004);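 also: 0% = neutral control median and -100% = staurosporine 10 µM control median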
Conditions: ATP luminescence (CellTiter-Glo), 48 h; series mostly up to 26 µM; activity change, negative = cytotoxicity: at the top concentration

Point of comparison: `Cc1cc(C(=O)Nc2cccc3c2O[C@H](CN(C)S(=O)(=O)c2ccccc2)[C@H](C)CN([C@H](C)CO)C3=O)n(C)n1`, “activity change, negative = cytotoxicity” value 7.9%. Against it:
- CO[C@H]1CN(C)C(=O)c2cc(NS(=O)(=O)CC(F)(F)F)ccc2OC[C@H](C)N(Cc2cccnc2)C[C@@H]1C — higher, 15.6%
- CCNC(=O)Nc1ccc2c(c1)C(=O)N(C)[C@H]1CC[C@H](CC(=O)N[C@@H](C)c3ccccc3)O[C@H]1CO2 — higher, 10.4%
- C/C=C/c1cnc2c(c1)C(=O)N([C@@H](C)CO)C[C@@H](C)[C@@H](CN(C)C(=O)C1CCCCC1)O2 — lower, 5.1%
- COc1ccc(S(=O)(=O)Nc2ccc3c(c2)C(=O)N([C@H](C)CO)C[C@@H](C)[C@@H](CN(C)C(=O)Nc2ccccc2)O3)cc1 — lower, -0.726%
- CNC(=O)C[C@H]1CC[C@H]2[C@@H](COc3ccc(NC(=O)Nc4ccccc4)cc3C(=O)N2C)O1 — higher, 9.98%
- CCNC(=O)Nc1ccc2c(c1)C(=O)N(C)[C@@H]1CC[C@H](CC(=O)N[C@@H](C)c3ccccc3)O[C@@H]1CO2 — higher, 12.7%
- CC(=O)N1[C@H](CO)[C@H](c2ccc(-c3ccccc3)cc2)[C@H]1CNC(=O)C1CC1 — lower, -2.4%
- CCC(=O)N1C[C@H](O)COC[C@@H]2O[C@@H](CC(=O)NCc3ccccc3Cl)CC[C@H]21 — lower, -4.31%
- C[C@@H]1CN([C@@H](C)CO)C(=O)c2cccc(NC(=O)c3ccncc3)c2O[C@H]1CN(C)C(=O)Nc1ccccc1 — higher, 14.2%

For `C[C@@H]1CCCCO[C@@H](CN(C)Cc2ccc(C(F)(F)F)cc2)[C@@H](C)CN([C@@H](C)CO)C(=O)c2cc(NS(=O)(=O)c3cn(C)cn3)ccc2O1`, the “activity change, negative = cytotoxicity” value was -4.73% [at 23.5 µM].
